Test results taken from PubChem BioAssay (Tox21).
Where “and” joins values, the source holds several entries; their conditions need not be identical. Equal values may be shown once. Records with an inconclusive call do not appear. Some compounds were tested as several samples or in several runs, with calls that do not always agree. Calls of active or inactive are those of the source. The call rests on the fitted dose curve; in most records, active means well fitted inhibition curve with a large enough effect in the repeat runs; inconclusive means weak or mixed curves; inactive means no such curve, though single readings can be large or run the other way.

biological target: Cytochrome P450 2C9 (Homo sapiens) (UniProt P11712); assay: Cytochrome P450 Family 2 Subfamily C Member 9 (CYP2C9) small molecule antagonists: luciferase reporter qHTS assay (AID 1671198); settings: P450-Glo CYP2C9 enzyme assay, luciferin luminescence; series mostly up to 115 µM; activity change, negative = inhibition: at the top concentration
Method in brief: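 CYP2C9 activity was measured with a P450-Glo proluciferin substrate. Enzyme–substrate mix was held with compound for 10 min at room temperature, then NADPH regeneration solution was added for 1 h at 37C. Luciferin product was read as luminescence.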
Further: nearly all actives have a fitted effect of over 50% in size.
On the % scale 0 is the no-effect control and ±100 the full control effect; potency means the concentration at half of the fitted maximal effect.

Chain of Cytochrome P450 2C9 (Homo sapiens) (P11712 whole entry, looked up): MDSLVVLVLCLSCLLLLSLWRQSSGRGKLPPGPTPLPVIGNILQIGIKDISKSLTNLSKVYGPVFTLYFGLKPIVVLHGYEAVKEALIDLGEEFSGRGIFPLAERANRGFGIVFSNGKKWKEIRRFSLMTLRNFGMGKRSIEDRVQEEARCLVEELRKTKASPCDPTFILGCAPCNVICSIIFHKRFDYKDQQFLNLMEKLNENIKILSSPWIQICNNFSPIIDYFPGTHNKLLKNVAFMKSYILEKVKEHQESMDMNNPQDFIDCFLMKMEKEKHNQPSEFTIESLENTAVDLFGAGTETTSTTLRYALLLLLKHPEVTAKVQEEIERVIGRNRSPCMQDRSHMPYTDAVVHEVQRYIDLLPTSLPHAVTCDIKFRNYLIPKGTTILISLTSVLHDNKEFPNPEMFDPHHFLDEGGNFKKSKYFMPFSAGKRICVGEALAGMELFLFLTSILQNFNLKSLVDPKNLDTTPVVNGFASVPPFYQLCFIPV

Row | SMILES | activity change, negative = inhibition | Potency
1 | c1ccc2c(c1)c1cccc3ccc4cccc2c4c31 | -18.8% (inactive) | –
2 | CCCCOCCOCCOCCO | – | inactive
3 | Cc1cc2nc3c(=O)[nH]c(=O)nc-3n(C[C@H](O)[C@H](O)[C@H](O)CO)c2cc1C | -0.762% [at 23.6 µM] (inactive) | –
4 | CCOCCOCCO | -18.1% (inactive) | –
5 | Nc1ncnc2nc[nH]c12 | – | inactive
6 | Nc1ccc(S(=O)(=O)Nc2cnc3ccccc3n2)cc1 | – | 11.2 µM (active) and 15.5 µM (active)
7 | Cc1[nH]c(=O)c(C#N)cc1-c1ccncc1 | – | 29.1 µM (active)
8 | C[Si](C)(C)O[Si](C)(C)C | – | inactive
9 | O=CCCCC=O | – | inactive
10 | CCCCC(CC)COP(=O)(OCC(CC)CCCC)OCC(CC)CCCC (configuration not stated) | -15% (inactive) | –
11 | c1cc(-c2ccncc2)ccn1 | – | 40.3 µM (active) and 35.6 µM (active)
12 | OC(CCl)CCl | – | inactive
13 | CCCC(=O)O | – | inactive
14 | CCCCC(CC)COCC1CO1 (configuration not stated) | – | inactive
15 | c1ccc2sc(SSN3CCOCC3)nc2c1 | – | 15.9 µM (active) and 11.2 µM (active)
16 | O=C(/C=C/c1ccccc1)OCc1ccccc1 | – | 17.8 µM (active) and 13.8 µM (active)
17 | NNc1ccc(C(=O)O)cc1 | – | 10.2 µM (active)
18 | CC(C)OC(=O)C(C)(C)Oc1ccc(C(=O)c2ccc(Cl)cc2)cc1 | – | 3.56 µM (active) and 1.74 µM (active)
19 | OC[C@H]1O[C@@H]2O[C@H]3[C@H](O)[C@@H](O)[C@@H](O[C@H]4[C@H](O)[C@@H](O)[C@@H](O[C@H]5[C@H](O)[C@@H](O)[C@@H](O[C@H]6[C@H](O)[C@@H](O)[C@@H](O[C@H]7[C@H](O)[C@@H](O)[C@@H](O[C@H]8[C@H](O)[C@@H](O)[C@@H](O[C@H]1[C@H](O)[C@H]2O)O[C@@H]8CO)O[C@@H]7CO)O[C@@H]6CO)O[C@@H]5CO)O[C@@H]4CO)O[C@@H]3CO | 12% [at 53 µM] (inactive) | –
20 | CN(C)CCN(Cc1cccs1)c1ccccn1 | – | inactive
21 | Cc1c(C(N)=O)cc([N+](=O)[O-])cc1[N+](=O)[O-] | – | inactive
22 | c1ccc2cc(Nc3ccc(Nc4ccc5ccccc5c4)cc3)ccc2c1 | -17.2% (inactive) | –
23 | CN1C(C(=O)Nc2ccccn2)=C(O)c2ccccc2S1(=O)=O | – | 12.7 µM (active) and 13.8 µM (active)
24 | COC(=O)CCC(=O)OC | -12.7% (inactive) | –
25 | COc1c(Cl)c(Cl)c(Cl)c(Cl)c1Cl | -10.4% (inactive) | –
26 | COC(C)COC(C)COC(C)CO (configuration not stated) | – | 22.4 µM (active)
27 | CC(=O)C1(C)CC2=C(CCCC2(C)C)CC1C (configuration not stated) | – | inactive

biological target: Cytochrome P450 1A2 (Homo sapiens) (UniProt P05177); assay: Cytochrome P450 Family 1 Subfamily A Member 2 (CYP1A2) small molecule antagonists: luciferase reporter qHTS assay (AID 1671199); settings: P450-Glo CYP1A2 enzyme, luciferin luminescence, 1 h; series mostly up to 115 µM; activity change, negative = inhibition: at the top concentration
Method in brief: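 Luminescence readout (relative luminescence units) after luciferin detection reagent, 20 min RT. Preceded by 1 h room-temperature CYP1A2 reaction with NADPH regeneration solution following 10 min compound preincubation with enzyme and proluciferin substrate. Furafylline positive control.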

Chain of Cytochrome P450 1A2 (Homo sapiens) (P05177 whole entry, looked up): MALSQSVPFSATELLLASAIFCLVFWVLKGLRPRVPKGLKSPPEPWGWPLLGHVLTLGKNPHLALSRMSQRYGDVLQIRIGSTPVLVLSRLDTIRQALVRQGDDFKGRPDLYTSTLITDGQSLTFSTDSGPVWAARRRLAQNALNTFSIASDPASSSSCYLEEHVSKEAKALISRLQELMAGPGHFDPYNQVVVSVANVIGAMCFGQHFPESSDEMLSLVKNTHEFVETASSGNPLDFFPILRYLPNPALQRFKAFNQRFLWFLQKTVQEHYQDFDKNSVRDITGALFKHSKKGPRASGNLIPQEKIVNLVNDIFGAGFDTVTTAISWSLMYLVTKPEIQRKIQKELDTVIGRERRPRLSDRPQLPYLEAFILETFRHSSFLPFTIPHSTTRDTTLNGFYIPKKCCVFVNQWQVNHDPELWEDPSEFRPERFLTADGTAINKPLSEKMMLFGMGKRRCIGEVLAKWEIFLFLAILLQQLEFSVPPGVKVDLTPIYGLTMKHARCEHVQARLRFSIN

Row | SMILES | Potency | activity change, negative = inhibition
28 | c1ccc2c(c1)c1cccc3ccc4cccc2c4c31 | 112 nM (active) and 20 nM (active) | –
29 | C#C[C@]1(O)CC[C@H]2[C@@H]3CCC4=Cc5oncc5C[C@]4(C)[C@H]3CC[C@@]21C | – | -17% [at 53 µM] (inactive)
30 | CC(CCC(=O)O)(c1ccc(O)cc1)c1ccc(O)cc1 | inactive | –
31 | CCOCCOCCO | – | -24.7% (inactive)
32 | Nc1ncnc2nc[nH]c12 | inactive | –
33 | COC(=O)C1=C(C)NC(C)=C(C(=O)OCCN(C)Cc2ccccc2)C1c1cccc([N+](=O)[O-])c1 (configuration not stated) | – | -19.8% [at 53 µM] (inactive)
34 | Cc1[nH]c(=O)c(C#N)cc1-c1ccncc1 | 56.4 µM (active) and inactive | –
35 | C[Si](C)(C)O[Si](C)(C)C | – | -17.5% (inactive)
36 | O=CCCCC=O | inactive | –
37 | CCCCC(CC)COP(=O)(OCC(CC)CCCC)OCC(CC)CCCC (configuration not stated) | – | -16.7% (inactive)
38 | c1cc(-c2ccncc2)ccn1 | 40.3 µM (active) and 35.6 µM (active) | –
39 | CCCC(=O)O | – | -21.8% (inactive)
40 | CCCCC(CC)COCC1CO1 (configuration not stated) | – | -15.8% (inactive)
41 | c1ccc2sc(SSN3CCOCC3)nc2c1 | 20 µM (active) and 22.4 µM (active) | –
42 | O=C(/C=C/c1ccccc1)OCc1ccccc1 | 11.2 µM (active) and 6.92 µM (active) | –
43 | NNc1ccc(C(=O)O)cc1 | 32.1 µM (active) and 32 µM (active) | –
44 | CC(C)OC(=O)C(C)(C)Oc1ccc(C(=O)c2ccc(Cl)cc2)cc1 | 35.6 µM (active) | –
45 | OC[C@H]1O[C@@H]2O[C@H]3[C@H](O)[C@@H](O)[C@@H](O[C@H]4[C@H](O)[C@@H](O)[C@@H](O[C@H]5[C@H](O)[C@@H](O)[C@@H](O[C@H]6[C@H](O)[C@@H](O)[C@@H](O[C@H]7[C@H](O)[C@@H](O)[C@@H](O[C@H]8[C@H](O)[C@@H](O)[C@@H](O[C@H]1[C@H](O)[C@H]2O)O[C@@H]8CO)O[C@@H]7CO)O[C@@H]6CO)O[C@@H]5CO)O[C@@H]4CO)O[C@@H]3CO | inactive | –
46 | CN(C)CCN(Cc1cccs1)c1ccccn1 | inactive and 27.5 µM (active) | –
47 | Cc1c(C(N)=O)cc([N+](=O)[O-])cc1[N+](=O)[O-] | – | 2.84% [at 53 µM] (inactive)
48 | CC(C)(C)NC(=O)[C@H]1CC[C@H]2[C@@H]3CC[C@H]4NC(=O)C=C[C@]4(C)[C@H]3CC[C@]12C | inactive | –
49 | CN1C(C(=O)Nc2ccccn2)=C(O)c2ccccc2S1(=O)=O | – | 2.07% [at 53 µM] (inactive)
50 | COc1c(Cl)c(Cl)c(Cl)c(Cl)c1Cl | 28.4 µM (active) and 5.03 µM (active) | –
51 | COC(C)COC(C)COC(C)CO (configuration not stated) | inactive | –
52 | CC(=O)C1(C)CC2=C(CCCC2(C)C)CC1C (configuration not stated) | inactive | –
